Test in all cases: yeast three-hybrid, YBZ-1, SC-Leu-His + 0.5 mM 3-AT, 4 days
Common to all, as to settings: tags: N-Gal4 AD-HA kept; label: inside an RPR1-promoter hybrid RNA with tandem MS2 sites; ssRNA

One experiment addresses PUM1 PUF domain R3-LWE (Homo sapiens, UniProt Q14671 828-1176, C935L;R936W;Q939E). Put shortly: (§1)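 Sequencing with Illumina followed PCR amplification of the repeat regions from transformants grown four days on SC-Leu (input) or SC-Leu-His + 0.5 mM 3-AT (selection). The transformants were strain YBZ-1 with a LexA–MS2 coat fusion and a HIS3 reporter, carrying Pumilio-1 PUF domain libraries and matching RNA elements. The interaction score is the log change in variant frequency from input to selection, computed in log2 with a pseudocount of 1 for absent variants.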

For another experiment, the target named is PUM1 PUF domain R3-RER (Homo sapiens, UniProt Q14671 828-1176, C935R;R936E;Q939R). Put shortly:
as §1

A further experiment has as its target PUM1 PUF domain R1-KDS (Homo sapiens, UniProt Q14671 828-1176, S863K;R864D;Q867S). In outline: as §1
In a further experiment the target is PUM1 PUF domain R5-RQI (Homo sapiens, UniProt Q14671 828-1176, C1007R;R1008Q;Q1011I). In outline:
as §1

For another experiment, the target named is PUM1 PUF domain R5-KAE (Homo sapiens, UniProt Q14671 828-1176, C1007K;R1008A;Q1011E). Put shortly:
as §1

In a further experiment the target is PUM1 PUF domain R5-MPR (Homo sapiens, UniProt Q14671 828-1176, C1007M;R1008P;Q1011R). Put shortly:
as §1

In a further experiment the target is PUM1 PUF domain R4-PFK (Homo sapiens, UniProt Q14671 828-1176, N971P;H972F;Q975K). Put shortly: as §1
For another experiment, the target named is PUM1 PUF domain R4-PHK (Homo sapiens, UniProt Q14671 828-1176, N971P;Q975K). Put shortly:
as §1

Another experiment concerns the target PUM1 PUF domain R4-APR (Homo sapiens, UniProt Q14671 828-1176, N971A;H972P;Q975R). In outline:
as §1

In another experiment the target is PUM1 PUF domain R8-RWD (Homo sapiens, UniProt Q14671 828-1176, N1122R;Y1123W;Q1126D). In outline: as §1
PUM1 PUF domain R8-RWD, sequence (Q14671 828-1176 N1122R/Y1123W/Q1126D): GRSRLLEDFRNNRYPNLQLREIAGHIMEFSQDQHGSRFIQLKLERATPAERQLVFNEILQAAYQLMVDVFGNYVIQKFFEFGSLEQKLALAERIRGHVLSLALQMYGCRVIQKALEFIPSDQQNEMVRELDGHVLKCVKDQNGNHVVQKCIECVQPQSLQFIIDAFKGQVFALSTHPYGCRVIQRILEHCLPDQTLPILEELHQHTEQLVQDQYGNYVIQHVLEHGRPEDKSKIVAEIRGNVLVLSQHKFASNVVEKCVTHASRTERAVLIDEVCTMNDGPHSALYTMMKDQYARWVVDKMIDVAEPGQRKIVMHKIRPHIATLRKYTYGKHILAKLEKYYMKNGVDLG

PUM1 PUF domain R3-LWE, sequence (Q14671 828-1176 C935L/R936W/Q939E): as the sequence (Q14671 828-1176 N1122R/Y1123W/Q1126D) above, with C108L, R109W, Q112E, R295N, W296Y, D299Q counted along it
PUM1 PUF domain R4-PFK, sequence (Q14671 828-1176 N971P/H972F/Q975K): as the sequence (Q14671 828-1176 N1122R/Y1123W/Q1126D) above, with N144P, H145F, Q148K, R295N, W296Y, D299Q counted along it
PUM1 PUF domain R1-KDS, sequence (Q14671 828-1176 S863K/R864D/Q867S): as the sequence (Q14671 828-1176 N1122R/Y1123W/Q1126D) above, with S36K, R37D, Q40S, R295N, W296Y, D299Q counted along it
PUM1 PUF domain R5-RQI, sequence (Q14671 828-1176 C1007R/R1008Q/Q1011I): as the sequence (Q14671 828-1176 N1122R/Y1123W/Q1126D) above, with C180R, R181Q, Q184I, R295N, W296Y, D299Q counted along it
PUM1 PUF domain R5-MPR, sequence (Q14671 828-1176 C1007M/R1008P/Q1011R): as the sequence (Q14671 828-1176 N1122R/Y1123W/Q1126D) above, with C180M, R181P, Q184R, R295N, W296Y, D299Q counted along it
PUM1 PUF domain R4-APR, sequence (Q14671 828-1176 N971A/H972P/Q975R): as the sequence (Q14671 828-1176 N1122R/Y1123W/Q1126D) above, with N144A, H145P, Q148R, R295N, W296Y, D299Q counted along it
PUM1 PUF domain R5-KAE, sequence (Q14671 828-1176 C1007K/R1008A/Q1011E): as the sequence (Q14671 828-1176 N1122R/Y1123W/Q1126D) above, with C180K, R181A, Q184E, R295N, W296Y, D299Q counted along it
PUM1 PUF domain R4-PHK, sequence (Q14671 828-1176 N971P/Q975K): as the sequence (Q14671 828-1176 N1122R/Y1123W/Q1126D) above, with N144P, Q148K, R295N, W296Y, D299Q counted along it
PUM1 PUF domain R3-RER, sequence (Q14671 828-1176 C935R/R936E/Q939R): as the sequence (Q14671 828-1176 N1122R/Y1123W/Q1126D) above, with C108R, R109E, Q112R, R295N, W296Y, D299Q counted along it

With “GGCUAGAACUAGUGGAUCCCCCGGCGCCCGGCGGCUCGAGCCCGGGUAAGUGUAAUUAGUCUGCAUGCCGCCGGGCGCCAUGCCUGCAGGUCGACUCUAGAAAACAUG”, the binding signal is 1.78 log2 enrichment (interaction score) with PUM1 PUF domain R3-LWE and 4.06 log2 enrichment (interaction score) with PUM1 PUF domain R3-RER.
Take “GGCUAGAACUAGUGGAUCCCCCGGCGCCCGGCGGCUCGAGCCCGGGUAAGUGUAAAUGGUCUGCAUGCCGCCGGGCGCCAUGCCUGCAGGUCGACUCUAGAAAACAUG”: the binding signal with PUM1 PUF domain R1-KDS was 2.77 log2 enrichment (interaction score).
Turning to “GGCUAGAACUAGUGGAUCCCCCGGCGCCCGGCGGCUCGAGCCCGGGUAAGUGUCAAUAGUCUGCAUGCCGCCGGGCGCCAUGCCUGCAGGUCGACUCUAGAAAACAUG”, the binding signal was 2.06 log2 enrichment (interaction score) in the experiment with PUM1 PUF domain R5-RQI, 3.8 log2 enrichment (interaction score) with PUM1 PUF domain R5-KAE and 2.13 log2 enrichment (interaction score) with PUM1 PUF domain R5-MPR.
As for “GGCUAGAACUAGUGGAUCCCCCGGCGCCCGGCGGCUCGAGCCCGGGUAAGUGUACAUAGUCUGCAUGCCGCCGGGCGCCAUGCCUGCAGGUCGACUCUAGAAAACAUG”, the binding signal was 4.33 log2 enrichment (interaction score) in the experiment with PUM1 PUF domain R4-PFK, 3.9 log2 enrichment (interaction score) in the experiment with PUM1 PUF domain R4-PHK and 2.91 log2 enrichment (interaction score) in the experiment with PUM1 PUF domain R4-APR.
For the sequence “GGCUAGAACUAGUGGAUCCCCCGGCGCCCGGCGGCUCGAGCCCGGGUAAGUGUAAAUCGUCUGCAUGCCGCCGGGCGCCAUGCCUGCAGGUCGACUCUAGAAAACAUG”, the binding signal with PUM1 PUF domain R1-KDS was 2.96 log2 enrichment (interaction score).
With “GGCUAGAACUAGUGGAUCCCCCGGCGCCCGGCGGCUCGAGCCCGGGUAAGUGUAAGUAGUCUGCAUGCCGCCGGGCGCCAUGCCUGCAGGUCGACUCUAGAAAACAUG”, the binding signal in the experiment with PUM1 PUF domain R3-LWE was 5.48 log2 enrichment (interaction score).
With “GGCUAGAACUAGUGGAUCCCCCGGCGCCCGGCGGCUCGAGCCCGGGUAAGUGUAUAUAGUCUGCAUGCCGCCGGGCGCCAUGCCUGCAGGUCGACUCUAGAAAACAUG”, the binding signal with PUM1 PUF domain R4-PFK was 6.46 log2 enrichment (interaction score); with PUM1 PUF domain R4-APR it was 2.82 log2 enrichment (interaction score).
With “GGCUAGAACUAGUGGAUCCCCCGGCGCCCGGCGGCUCGAGCCCGGGUAAGUGUAAAUAGUCUGCAUGCCGCCGGGCGCCAUGCCUGCAGGUCGACUCUAGAAAACAUG”, the binding signal with PUM1 PUF domain R4-PFK is 4.17 log2 enrichment (interaction score); with PUM1 PUF domain R3-LWE it was 3.37 log2 enrichment (interaction score); with PUM1 PUF domain R5-MPR, 1.45 log2 enrichment (interaction score); with PUM1 PUF domain R8-RWD, 2.26 log2 enrichment (interaction score).
On to “GGCUAGAACUAGUGGAUCCCCCGGCGCCCGGCGGCUCGAGCCCGGGUAAGUGUUAAUAGUCUGCAUGCCGCCGGGCGCCAUGCCUGCAGGUCGACUCUAGAAAACAUG”, for which the figures for the binding signal with PUM1 PUF domain R5-RQI and with PUM1 PUF domain R5-KAE were 4.62 log2 enrichment (interaction score) and 2.99 log2 enrichment (interaction score), respectively.
As for “GGCUAGAACUAGUGGAUCCCCCGGCGCCCGGCGGCUCGAGCCCGGGUAAGCGUAAAUAGUCUGCAUGCCGCCGGGCGCCAUGCCUGCAGGUCGACUCUAGAAAACAUG”, the binding signal in the experiment with PUM1 PUF domain R8-RWD is 2.45 log2 enrichment (interaction score).

Values taken from PMC8384837, “Expanding the binding specificity for RNA recognition by a PUF domain”.
